Laboratory results published in PubChem BioAssay (NCI).
The panel holds about 83,000 compounds, 20% with a hit somewhere; the sample as a whole holds those more often.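 96-well plates, one dose, 48 hours. Percent growth reported; active if below 10.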 Values without a mark were called inactive. Activity calls are given as the source filed them.

tested on: SF-539 CNS; assay: NCI-60 one-dose screen, 48 h (100 = growth as untreated, 0 = no growth, -100 = all killed); conditions: 10 µM unless noted

Row | Structure (SMILES) | growth
1 | CN1CCN(c2ccc(Nc3nc(NCCNC(=O)c4ccc(F)cc4)c4sccc4n3)cc2)CC1 | -64.7% (active)
2 | O=[N+]([O-])c1ccc(NC(=S)NNC(=S)Nc2ccc(Br)cc2)cc1 | 95.2%
3 | C/C(=N\NC(=O)/C=C/CC(=O)O)c1nnn(-c2ccc([N+](=O)[O-])cc2)c1C | 100%
4 | CN1CCN(c2ccc(Nc3nc(NCCCNS(=O)(=O)c4ccc(F)cc4)c4sccc4n3)cc2)CC1 | -76% (active)
5 | N#CC1=C2NCCCNc3oc(nc3C#N)Cc3ccccc3CC(=N1)O2 | 99.2%
6 | COc1ccccc1/C=C1\Oc2ccc(O)c(O)c2C1=O | 91.8%
7 | COc1ccc(NC2=C(Br)C(=O)C(C)=C(C)C2=O)cc1OC | 101%
8 | O=C(Nc1ccc(N=Cc2c(O)[nH]c3ccccc23)cc1)Nc1ccc(S(=O)(=O)Nc2ncccn2)cc1 | 105%
9 | NC(=O)c1c(NC(=O)c2ccc(C(F)(F)F)cc2)sc2c1CCC(=O)C2 | -74.3% (active)
10 | O=C(/C=C/c1cccc(Br)c1)c1cccc(OCCCCOc2cccc(C(=O)/C=C/c3cccc(Br)c3)c2)c1 | 104%
11 | O=C(CCCCCCNC(=O)c1csc(Br)n1)NO | 36.7%
12 | CC1CC(=O)C2=C(C1)Nc1ccc(Br)cc1CC2c1c[nH]c2ccc(Br)cc12 (configuration not stated) | 54.8%
13 | C#CCN(C)CCCOc1ccc(NCc2ccc(C(=O)NO)cc2)cc1Cl | 23.9%
14 | CC(=O)Nc1nc(C)c(-c2csc(Nc3ccccc3)n2)s1 | 15.9%
15 | Cc1csc(/N=C(N)/N=C(\N)c2cccc(C#N)c2)n1 | 76.7%
16 | Clc1cccc(/C=N/Nc2nc(N/N=C/c3cccc(Cl)c3)nc(N3CCCCC3)n2)c1 | 105%
17 | O=C1[C@H]2Cc3c([nH]c4ccccc34)[C@H](c3ccc(Br)cc3)N2C(=O)CN1C1CCN(CC2CCCCC2)CC1 | 75.3%
18 | Cc1[nH]c(C(=O)Nc2ccc(C(=O)NCC3CCNCC3)cc2OC(C)C)c(Cl)c1Cl | 83.8%
19 | CCN(CC)S(=O)(=O)c1ccc(-c2nc(C(Cl)Cl)nc3cc(-c4ccc(F)cc4)nn23)cc1 | 18.4%
20 | C/C(=N/N)c1nnn(-c2ccc(Br)cc2)c1C | 93.1%
21 | CC1=C(C)C(=O)C(Nc2cccc(C)c2)=C(Br)C1=O | 98.2%
22 | Cc1ccc(C(=O)Nc2ccc(CNCCN3CCNCC3)c(C(F)(F)F)c2)cc1C#Cc1cnc2cccnn12 | -83% (active)

tested on: UACC-257 melanoma; assay: as above; conditions: 10 µM unless noted

Row | Structure (SMILES) | growth
23 | C#C[C@]1(O)CC[C@H]2[C@@H]3CC=C4c5sc(Nc6cc(C)cc(C)c6)nc5CC[C@]4(C)[C@H]3CC[C@@]21C | 16%
24 | CCCC[n+]1ccc(SCC(=O)n2ccc3ccccc32)c2ccccc21 | 95.7%
25 | CC(C)(C)c1cc(NC(=O)Nc2ccc(-c3cn4c5c(sc4n3)CCc3cn(CCCN4CCCCC4)cc3-5)cc2)no1 | 51.3%
26 | CCCCCCNC(=O)Oc1ccc(/C(=C(/C)c2ccc(OC)cc2)c2ccc(OCCN3CCCCCC3)cc2)cc1 | 9.09% (active)
27 | Cn1cc(-c2cc3ncnc(Nc4ccc(CC(=O)Nc5nc(C(C)(C)C)cs5)cc4)c3s2)cn1 | 79.1%
28 | O=C(CCCCCC/C=C\c1csc(Br)n1)NO | 82%
29 | COc1ccc(C(=O)c2c(N)c(C#N)cn2-c2ccc(Cl)cc2Cl)cc1 | 98.2%
30 | Cc1ccc2c(n1)C(=O)C(Cl)=C(Nc1cccc(C(F)(F)F)c1)C2=O | -4.17% (active)
31 | O=C1[C@H]2Cc3c([nH]c4ccccc34)[C@H](c3ccc(Cl)cc3)N2C(=O)CN1C1CCN(CC2CCCCC2)CC1 | 75.1%
32 | COc1ccc(/C=N/NC(=O)c2c(N)nn(C)c2Nc2ccccc2)cc1 | 56.4%
33 | Fc1ccc2nc(-c3cnn4cccnc34)sc2c1 | 100%
34 | O=C(/C=C/c1cccc(F)c1)c1cccc(OCCCCOc2cccc(C(=O)/C=C/c3cccc(F)c3)c2)c1 | 105%
35 | O=C(COc1ccc(/C=C2\C(=O)Nc3ccc(Cl)cc32)cc1)Nc1ccc(Cl)cc1 | 82.5%
36 | O=C(Nc1cccc(Cl)c1)Nc1nc2cc([N+](=O)[O-])ccc2o1 | 54.6%
37 | COc1ccc(NC(=O)CCCCCCNC(=O)C(O)(O)C(F)(F)F)cc1 | 48.7%
38 | CC(=O)N(O)CCCCCNC(=O)CCC(=O)N(O)CCCCCNC(=O)CCC(=O)N(O)CCCCCN(CCCCCCCCCC[P+](c1ccccc1)(c1ccccc1)c1ccccc1)CCCCCCCCCC[P+](c1ccccc1)(c1ccccc1)c1ccccc1 | -10.9% (active)
39 | Cc1cc(Br)ccc1-n1cc(C#N)c(N)c1C(=O)c1ccc(Br)cc1 | 103%
40 | CN(C)S(=O)(=O)c1ccc(-c2nc(C(Cl)Cl)nc3cc(-c4ccccc4)nn23)cc1 | 105%
41 | CN1CCN(c2ccc(Nc3nc(NCCNC(=O)c4ccc(F)cc4)c4sccc4n3)cc2)CC1 | 0.258% (active)
42 | O=[N+]([O-])c1ccc(NC(=S)NNC(=S)Nc2ccc(Br)cc2)cc1 | 95.2%

Row | Structure (SMILES) | growth
43 | C/C(=N\NC(=O)/C=C/CC(=O)O)c1nnn(-c2ccc([N+](=O)[O-])cc2)c1C | 105%
44 | CN1CCN(c2ccc(Nc3nc(NCCCNS(=O)(=O)c4ccc(F)cc4)c4sccc4n3)cc2)CC1 | -28.6% (active)
45 | N#CC1=C2NCCCNc3oc(nc3C#N)Cc3ccccc3CC(=N1)O2 | 92.2%
46 | COc1ccccc1/C=C1\Oc2ccc(O)c(O)c2C1=O | 101%
47 | COc1ccc(NC2=C(Br)C(=O)C(C)=C(C)C2=O)cc1OC | 96%
48 | O=C(Nc1ccc(N=Cc2c(O)[nH]c3ccccc23)cc1)Nc1ccc(S(=O)(=O)Nc2ncccn2)cc1 | 103%
49 | NC(=O)c1c(NC(=O)c2ccc(C(F)(F)F)cc2)sc2c1CCC(=O)C2 | -18% (active)
50 | O=C(/C=C/c1cccc(Br)c1)c1cccc(OCCCCOc2cccc(C(=O)/C=C/c3cccc(Br)c3)c2)c1 | 109%
51 | O=C(CCCCCCNC(=O)c1csc(Br)n1)NO | 18.4%
52 | CC1CC(=O)C2=C(C1)Nc1ccc(Br)cc1CC2c1c[nH]c2ccc(Br)cc12 (configuration not stated) | 67.9%
53 | C#CCN(C)CCCOc1ccc(NCc2ccc(C(=O)NO)cc2)cc1Cl | 10.3%
54 | CC(=O)Nc1nc(C)c(-c2csc(Nc3ccccc3)n2)s1 | 50.7%
55 | Cc1csc(/N=C(N)/N=C(\N)c2cccc(C#N)c2)n1 | 80.8%
56 | Clc1cccc(/C=N/Nc2nc(N/N=C/c3cccc(Cl)c3)nc(N3CCCCC3)n2)c1 | 111%
57 | O=C1[C@H]2Cc3c([nH]c4ccccc34)[C@H](c3ccc(Br)cc3)N2C(=O)CN1C1CCN(CC2CCCCC2)CC1 | 97.4%
58 | Cc1[nH]c(C(=O)Nc2ccc(C(=O)NCC3CCNCC3)cc2OC(C)C)c(Cl)c1Cl | 101%
59 | CCN(CC)S(=O)(=O)c1ccc(-c2nc(C(Cl)Cl)nc3cc(-c4ccc(F)cc4)nn23)cc1 | 67.7%
60 | C/C(=N/N)c1nnn(-c2ccc(Br)cc2)c1C | 105%
61 | CC1=C(C)C(=O)C(Nc2cccc(C)c2)=C(Br)C1=O | 84.8%
62 | Cc1ccc(C(=O)Nc2ccc(CNCCN3CCNCC3)c(C(F)(F)F)c2)cc1C#Cc1cnc2cccnn12 | -6.59% (active)
